Data from the supplement of paper PMC9334596.
Values joined by “and” are separate entries in the source; they are usually repeats but may differ in a detail not shown here. Equal entries are not always repeated. In all, about 5,300 compounds were measured (“PER2::LUC luminescence relative to vehicle control”: median about 0.96, highest 2% from about 1.3 on). What follows is part of a selection rich in the highest values, with near analogues and random picks from the rest.

Test system: mPer2Luc MEF
Experiment: PER2::LUC luminescence relative to vehicle control (fold of vehicle); higher = higher PER2::LUC reporter signal
Details: 10 µM
How it was run: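 The value is PER2::LUC luminescence expressed as fold of vehicle control. Mouse embryonic fibroblasts carrying the mPer2Luc reporter were seeded at ~3000 cells per well in 384-well plates and grown in DMEM with 10% FBS at 37 °C and 5% CO2. Compounds from commercial libraries were added at 10 μM 48 h after seeding, and luminescence was read with the ONE-Glo luciferase assay system 24 h and 30 h after treatment, followed by an alamarBlue viability assay.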

Compound | PER2::LUC luminescence (time after treatment 24 h) | PER2::LUC luminescence (time after treatment 30 h)
CN1c2ccccc2C(=O)N2CCc3c([nH]c4ccccc34)C21 (stereo in doubt) | 0.589 | 0.628
O=c1cc(-c2ccccc2F)[nH]c2cc3c(cc12)OCO3 | 0.9 | 0.871
CCCC(=O)NCCc1c(I)[nH]c2ccc(OC)cc12 | 0.668 | 0.814
CSC[C@H]1O[C@@H](n2cnc3c(N)ncnc32)[C@H](O)[C@@H]1O | 0.938 | 0.773
COC(=O)CNC(=O)C(=O)OC | 0.922 | 0.99
COc1cc(N2CCOCC2)ccc1NC(=O)c1csc(-c2cccnc2)n1 | 0.906 | 1.02
COc1ccccc1N1CCN(CCN2C(=O)N=C3C(=Nc4ccccc43)C2=O)CC1 | 0.831 | 0.823
COc1ccc2oc(-c3ccccc3)c(OC)c(=O)c2c1 | 1.54 | 1.73
Nc1n[n+]([O-])c2ccccc2[n+]1[O-] | 1.36 | 1.15
O=C1C[C@@H](c2ccc(O)cc2)Oc2cc(O)cc(O)c21 | 1.46 | 1.25
COc1ccnc(C[S+]([O-])c2nc3cc(-n4cccc4)ccc3[nH]2)c1C (stereo unspecified) | 1.07 | 1.05
COc1ccc(CCC(=O)Nc2nc3ccc(Cl)cc3s2)cc1OC | 0.875 and 0.954 | 1.04 and 0.951
O=C(Nc1ccc(Cl)cc1)c1cc(Br)ccc1O | 0.822 | 0.728
CC(C)CCC[C@@H](C)[C@H]1CC[C@H]2[C@@H]3CC=C4CC(=O)CC[C@]4(C)[C@H]3CC[C@]12C | 1.42 | 1.09
COc1cc2nccc(Oc3ccc(NC(=O)Nc4ccc(F)cc4F)c(F)c3)c2cc1OC | 0.785 | 0.689
CC(C(=O)Nc1cc(C#N)ccc1CCCC(=O)O)c1ccc(F)c2ccccc12 (stereo unspecified) | 1.06 | 1.03
COc1cc2c(cc1OC)[C@H]1[C@@H](C)c3ccc(OC)c(OC)c3CN1CC2 | 0.954 | 0.973
O=C1/C(=C/c2ccc(O)c(O)c2)Oc2c1ccc(O[C@@H]1O[C@H](CO)[C@@H](O)[C@H](O)[C@H]1O)c2O | 0.983 | 0.93
NC1(C(=O)O)CCc2cc(C(=O)O)ccc21 (stereo unspecified) | 0.992 | 0.984
C[C@@H]1O[C@@H](O[C@@H]2[C@@H](O)[C@H](O)[C@@H](CO)O[C@H]2c2c(O)cc(O)c3c(=O)cc(-c4ccc(O)cc4)oc23)[C@H](O)[C@H](O)[C@H]1O | 1.04 | 0.979
CN1C(=O)C(Cc2c[nH]c3ccccc23)NC1=S (stereo unspecified) | 1.15 | 1.36

Compound | PER2::LUC luminescence (time after treatment 24 h) | PER2::LUC luminescence (time after treatment 30 h)
CCCCCCCCCCCCCCCCCC(=O)OC(CC(=O)O)C[N+](C)(C)C (racemic) | 0.909 | 0.786
CCOc1ccc(-n2c(C(C)N(Cc3cccnc3)C(=O)Cc3ccc(OC(F)(F)F)cc3)nc3ncccc3c2=O)cc1 (stereo unspecified) | 0.97 | 0.944
COc1ccc([C@@H]2OC[C@@H]3[C@H]2CO[C@H]3c2ccc(OC)c(OC)c2)cc1OC | 1.05 | 1.07
COC(=O)c1ccc2c(c1)nc(NC(=O)c1ccccc1)n2CCCc1ccccc1 | 1.09 | 0.933
CCOc1cccc(C(=O)c2ccc(O)c(O)c2O)c1 | 1.23 | 1.37
CC[C@H](C)[C@H]1O[C@]2(C=C[C@@H]1C)C[C@@H]1C[C@@H](C/C=C(\C)[C@@H](O[C@H]3C[C@H](OC)[C@@H](O[C@H]4C[C@H](OC)[C@@H](O)[C@H](C)O4)[C@H](C)O3)[C@@H](C)/C=C/C=C3\CO[C@@H]4[C@H](OC)C(C)=C[C@@H](C(=O)O1)[C@]34O)O2 | 0.767 | 0.843
COc1ccc(-c2coc3cc(O)ccc3c2=O)c(OC)c1 | 1.02 | 1.05
OC[C@H]1O[C@@H](Oc2ccc(O)cc2)[C@H](O)[C@@H](O)[C@@H]1O | 1.02 | 0.876
C/C(O)=C(\C#N)C(=O)Nc1ccc(C(F)(F)F)cc1 | 1.32 and 1.08 | 1.56 and 1.07
CC1(C)CCC(C)(C)c2cc(NC(=O)c3ccc(C(=O)O)cc3)ccc21 | 1.77 | 1.63
C=C1C[C@@]23CC[C@H]4[C@@](C)(CCC[C@@]4(C)C(=O)O)[C@@H]2CC[C@]1(O)C3 | 0.886 | 1.12
O=C1c2ccccc2C(=O)C1c1ccccc1 | 1.05 and 0.913 | 1 and 0.991
O=c1cc(-c2ccc(O)c(O[C@@H]3O[C@H](CO)[C@@H](O)[C@H](O)[C@H]3O)c2)oc2cc(O[C@@H]3O[C@H](CO)[C@@H](O)[C@H](O)[C@H]3O)cc(O)c12 | 1.07 | 1.04
O=c1cc(-c2ccccc2)oc2ccc(O)cc12 | 1.47 | 1.89
O=c1cccc2ccc(O)c(O)c2c1O | 0.987 | 0.83
CNc1ccccc1C(=O)N1CCc2c([nH]c3ccccc23)C1=O | 1.56 | 1.79
COc1cc2c(c(OC)c1OC)-c1ccc(OC)c(=O)cc1[C@@H](NC=O)CC2 | 0.938 | 0.84
CN(C)Cc1nc(-c2cn(C)c3ccccc23)no1 | 0.847 | 0.949
NC(N)=NCCC[C@H](NC(=O)[C@@H](N)Cc1ccc(O)cc1)C(=O)O | 1.04 | 0.909
CC(N)(C(=O)O)c1ccc(C(=O)O)cc1 (racemic) | 0.971 | 0.694
CC(C)(C)[Si](C)(C)Oc1ccc2oc(=O)c3c(c2c1)CCCN3 | 1.14 | 1.15

Compound | PER2::LUC luminescence (time after treatment 24 h) | PER2::LUC luminescence (time after treatment 30 h)
COc1cccc(-c2ccc(NC(=O)C3=C(C(=O)O)CCC3)c(F)c2)c1 | 1.43 | 1.75
CCCCNc1ccc(C(=O)OCCOCCOCCOCCOCCOCCOCCOCCOCCOC)cc1 | 1.07 | 0.94
O=C(/C=C/c1ccc(O)c(O)c1)c1ccc(O)cc1O | 1.04 | 1.13
COc1cc(OC)c2c(OC)c(-c3ccc4c(c3)OCO4)c(=O)oc2c1 | 1.02 | 1.21
N=C(N)NC(=O)c1nc(Cl)c(N)nc1N | 1.32 | 1.12
COc1ccc(-c2c(O)c3c(OC)c4c(cc3oc2=O)OC(C)(C)C=C4)cc1 | 1.5 | 1.46
Nc1ncnc2c1ncn2[C@@H]1O[C@H](CO)C[C@@H]1O | 0.952 | 0.956
O=Cc1c2[nH]c3ccccc3c2cc2[nH]c3ccccc3c12 | 1.54 | 1.5
COc1ccc(/C=C/c2ccccc2F)cc1 | 1.2 | 1.26
COc1cccc(OC)c1C(=O)N[C@@H]1C(=O)N2[C@@H]1SC(C)(C)[C@@H]2C(=O)O | 0.867 | 0.823
CC1(C)[C@@H](O)CC[C@]2(C)[C@H]3C(=O)C=C4[C@H]5C[C@@](C)(C(=O)O)CC[C@]5(C)CC[C@@]4(C)[C@]3(C)CC[C@@H]12 | 0.97 | 0.899
CCCC(=O)OCc1ccc(OC(=O)/C=C(C)/C=C/C=C(C)/C=C/C2=C(C)CCCC2(C)C)cc1 | 1.02 | 1.16
CC1=CC(=O)CC(C)(C)C1(O)/C=C/C(C)=C\C(=O)O (racemic) | 1.01 | 1.02
Oc1nc2cc(Cl)c(Cl)cc2nc1O | 0.684 | 0.69
COc1cc(-c2coc3cc(O[C@@H]4O[C@H](CO)[C@@H](O)[C@H](O)[C@H]4O)c(OC)c(O)c3c2=O)cc(O)c1OC | 0.773 | 1.31
Cc1cc2nc3c(=O)[nH]c(=O)nc-3n(C[C@H](O)[C@H](O)[C@H](O)COP(=O)(O)O)c2cc1C | 1.22 | 0.887
Clc1ccc(COC(Cn2ccnc2)c2ccc(Cl)cc2Cl)cc1 (stereo unspecified) | 1.26 and 1.03 | 1.35 and 1.25
O=C(c1ccc(OCCN2CCCCC2)cc1)c1c(-c2ccc(O)cc2)sc2cc(O)ccc12 | 0.35 | 0.69
CCOC(=O)c1ccc(O)cc1 | 1.06 and 0.859 | 1.02 and 0.79
O=c1ncc(F)c[nH]1 | 0.979 | 0.911
CC(C)C[C@H](NC(=O)OCc1ccccc1)C(=O)N[C@@H](CC(C)C)C(=O)NCC(=O)CNC(=O)[C@H](CC(C)C)NC(=O)[C@H](CC(C)C)NC(=O)OCc1ccccc1 | 1.01 | 0.909

Compound | PER2::LUC luminescence (time after treatment 24 h) | PER2::LUC luminescence (time after treatment 30 h)
COc1ccc2ccc(=O)oc2c1 | 1 | 1.01
COc1ccc2cc1Oc1ccc(cc1)C[C@H]1c3cc(c(OC)cc3CCN1C)Oc1c(OC)c(OC)c(OC)c3c1[C@H](C2)N(C)CC3 | 0.81 | 0.85
OC[C@H]1O[C@@H](O[C@H]2[C@H](O)[C@@H](O)C(O)O[C@@H]2CO)[C@H](O)[C@@H](O)[C@H]1O (stereo partly specified) | 1.03 | 1.06
O=C(O)CC1CCC(c2ccc(-c3ccc4nc(C(=O)NCc5ccc(OC(F)(F)F)cc5)cn4c3)cc2)CC1 (stereo unspecified) | 1 | 1.1
CNCc1ccc(C)c(NC(=O)c2ccc(Nc3nc(-c4ccccc4)c4ccccc4n3)cc2)c1 | 0.439 | 0.475
CC(C)CCC[C@@H](C)[C@H]1CC[C@H]2[C@@H]3C=CC4=CC(=O)CC[C@]4(C)[C@H]3CC[C@]12C | 0.981 | 0.927
O=C(Nc1cccc(C(F)(F)F)c1)Nc1cc(Cl)ccc1C(=O)O | 1.07 | 1
C#CCN(C)Cc1ccccc1 | 0.93 and 0.871 | 0.955 and 0.95
CC1(C)O[C@@H]2C[C@H]3[C@@H]4CCC5=CC(=O)C=C[C@]5(C)[C@@]4(F)[C@@H](O)C[C@]3(C)[C@]2(C(=O)CO)O1 | 0.583 | 1.35
O=C(O)c1c[nH]c(=O)cn1 | 1.08 | 0.999
Clc1ccc(C(Cn2ccnc2)OCc2ccc(Sc3ccccc3)cc2)c(Cl)c1 (stereo unspecified) | 0.905 | 1.06
CCOC(=O)C1=C(COCCN)NC(C)=C(C(=O)OC)[C@@H]1c1ccccc1Cl | 0.445 | 0.46
OCC12COC(c3ccc(F)cc3)N1C(c1ccc(F)cc1)OC2 (stereo unspecified) | 1.07 | 1.03
CCCCc1ccc(NC(C)=O)c(C)c1 | 1.1 | 1.05
C[C@@H]1O[C@@H](O[C@H]2[C@H](Oc3cc(O)c4c(=O)cc(-c5ccc(O)cc5)oc4c3)O[C@H](CO)[C@@H](O)[C@@H]2O)[C@H](O)[C@H](O)[C@H]1O | 0.841 | 0.85
O=c1cnn([C@@H]2O[C@H](CO)[C@@H](O)[C@H]2O)c(=O)[nH]1 | 1.41 | 1.5
O=C(Nc1cccc(NC(=O)c2cccc(O)c2O)c1)c1cccc(O)c1O | 0.916 | 1.34
CCOC(=O)COc1ccc2c(=O)cc(-c3ccccc3)oc2c1 | 1.06 | 1.08
C[C@H](NC(=O)CNC(=O)[C@@H](NC(=O)[C@H](Cc1ccccc1)NC(=O)CNC(=O)CNC(=O)[C@@H](N)Cc1ccccc1)[C@@H](C)O)C(=O)N[C@@H](CCCN=C(N)N)C(=O)N[C@@H](CCCCN)C(=O)N[C@@H](CO)C(=O)N[C@@H](C)C(=O)N[C@@H](CCCN=C(N)N)C(=O)N[C@@H](CCCCN)C(N)=O | 1.02 | 0.922
N#CCC(C1CCCC1)n1cc(-c2ncnc3[nH]ccc23)cn1 (stereo unspecified) | 1.26 | 1.51
